Bioassay records: PubChem, National Center for Advancing Translational Sciences (NCATS)
Rows were chosen to be rich in hits. Some 19% of all compounds tested hit in one or more screens of this group.
HT1080-NT tox: qHTS for induction of synthetic lethality in tumor cells producing 2HG: qHTS for the HT-1080-NT fibrosarcoma cell line | HT-1080-NT fibrosarcoma viability, CellTiter-Glo ATP luminescence, 48 h | Potency, µM (top dose mostly 46.1 µM), usual class: cytotoxic | 1.6% of 360,000 active | AID 686970, 2013;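 further: NT is the 2HG producing partner of a matched IDH1 knockdown line; nearly all actives have a fitted effect of over 55% in size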
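Viability of the 2HG-overproducing fibrosarcoma line after 48 hours of compound exposure at 37 degrees C was determined by luminescence with CellTiter-Glo, and concentration-effect curves were then fitted and categorized.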
TDP1 cell CPT: qHTS for Inhibitors of human tyrosyl-DNA phosphodiesterase 1 (TDP1): qHTS in cells in presence of CPT; chicken DT40 Tdp1-/-;hTDP1 cells + 20 nM CPT, ATP luminescence, 48 h; Potency, µM (doses to about 46.2 µM), actives largely listed as inhibitors; 12% of 420,000 active; further: nearly all actives have a fitted effect of over 55% in size
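Chicken DT40 Tdp1-/- cells complemented with human TDP1, 400 cells/well, exposed to compounds plus 20 nM camptothecin for at least 48 h at 37 C; viability read as ATP content by CellTiter-Glo luminescence.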
DT40 TDP1 no CPT: qHTS for Inhibitors of human tyrosyl-DNA phosphodiesterase 1 (TDP1): qHTS in cells in absence of CPT; 15% of 420,000 active; Potency, µM (titrated, usually from 46.2 µM), usual class: inhibitors; DT40 Tdp1-/- hTDP1 cells, no CPT, ATP luminescence, 48 h; further: nearly all actives have a fitted effect of over 55% in size
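Chicken DT40 Tdp1-/- cells stably complemented with human TDP1 were seeded at 400 cells/well with DMSO in place of 20 nM camptothecin. After compound pinning, cells grew at least 48 hr at 37 °C; viability read by CellTiter-Glo luminescence.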
HT1080 IDH1KD tx: qHTS for induction of synthetic lethality in tumor cells producing 2HG: qHTS for the HT-1080-IDH1KD cell line; HT-1080 IDH1 knockdown viability, ATP luminescence, 48 h; Potency, µM (doses to about 46.1 µM), hits mostly cytotoxic; 2% of 360,000 active
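Knockdown cells (IDH1KD HT-1080) received compounds 2 h after plating at 750 cells/well and were kept 48 h at 37 °C in 5% FBS RPMI. A CellTiter-Glo luminescence read gave % activity for curve fitting.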
IL-1B inflam inh: qHTS for Inhibitors of Inflammasome Signaling: IL-1-beta AlphaLISA Primary Screen; THP-1 LPS/ATP IL-1B secretion, AlphaLISA, 16 h; hits give low values; activity change, % at 57.5 µM; 4.7% of 360,000 active; AID 743279, 2014; in the data active means activity change below about -50%; inconclusive means mostly about -30% to -49%
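THP-1 cells pretreated 1 hr with compounds (up to 57.5 uM final), then stimulated with LPS (250 ng/mL final) plus ATP (1.25 mM final); secreted IL-1B measured by AlphaLISA after 16 hr, decreased signal indicating inhibition.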
Each line names hits and unclear results; the compound was inactive in the other large screens. Unless noted, the call rests on the fitted dose curve; in most records, active means well fitted curve in the direction sought with a large enough effect; inconclusive means small, poorly fitted or top-dose-only effect, or another doubt; inactive means no such curve, though single readings can be large; an effect the other way counts as inactive or inconclusive.

CCCNC(=O)C1(C)CCN(Cc2cccc(OC(=O)c3ccccc3)c2)C1 (stereo not given)	none
CN(Cc1cnccn1)Cc1nc(Cc2ccccc2Cl)no1	none
COCCn1c(=O)c(-c2ccc(F)cc2)nc2cnc(Oc3ccc(OC)cc3)nc21	DT40 TDP1 no CPT inconclusive (no result: HT1080-NT tox, HT1080 IDH1KD tx, IL-1B inflam inh)
CCOC(=O)/C(C#N)=C/c1c(N2CCN(C)CC2)nc2ccccn2c1=O	none
CCCN1C(=O)c2ccccc2NC1c1ccc(Br)cc1 (stereo not given)	HT1080-NT tox inconclusive, DT40 TDP1 no CPT inconclusive, IL-1B inflam inh -51
O=C(c1ccccc1)c1ccc(C(=O)N2CCN(c3ccc(O)cc3)CC2)cc1	none
CCc1[nH]nc2c1C(c1cccnc1)C(C#N)=C(N)O2 (stereo not given)	none
COc1cc2c(cc1OC)CN(c1ccc([N+](=O)[O-])cc1Cl)CC2	HT1080-NT tox inconclusive, TDP1 cell CPT 23µM, DT40 TDP1 no CPT 12µM, IL-1B inflam inh -88
Cc1cc(C(=O)NCC(c2ccco2)N2CCCC2)c2ccccc2n1 (stereo not given)	none
COc1cc(-c2n[nH]c(=S)n2-c2ccc(C)cc2)cc(OC)c1OC	TDP1 cell CPT 16µM
COc1ccc2cc(C(C)C(=O)Nc3cccc(S(=O)(=O)N(C)C)c3)ccc2c1 (stereo not given)	HT1080-NT tox inconclusive, TDP1 cell CPT inconclusive, DT40 TDP1 no CPT 23.1µM
Nc1cc(OC(=O)c2c(F)cccc2Cl)nn1S(=O)(=O)c1ccccc1	IL-1B inflam inh -93.5
CC(C)N(C)Cc1nnnn1CC(=O)NCCc1cccc(C(F)(F)F)c1	none
COc1ccc(Cl)cc1N=Cc1c(O)cc(C)oc1=O	none
COc1ccc(S(=O)(=O)N2CCN(c3cnccn3)CC2)cc1OC	TDP1 cell CPT inconclusive, DT40 TDP1 no CPT inconclusive, IL-1B inflam inh inconclusive
N#Cc1cc2[nH]c3ccccc3c2[n+](-c2ccc([N+](=O)[O-])cc2)c1N	DT40 TDP1 no CPT inconclusive, IL-1B inflam inh -97.5
CCCCCCc1cc2cc(-c3nnc(-c4cc(OC)c(OC)c(OC)c4)o3)c(=O)oc2cc1O	TDP1 cell CPT inconclusive, DT40 TDP1 no CPT 23µM
O=C(Nc1ccccc1N1CCCCC1)c1ccc(-c2ccc(Cl)cc2)o1	HT1080-NT tox 2.1µM, TDP1 cell CPT 3.3µM, DT40 TDP1 no CPT 4.1µM, HT1080 IDH1KD tx 2.1µM
COc1ccc(C)cc1NC(=O)C1CCCN(S(=O)(=O)c2ccc3[nH]c(=O)ccc3c2)C1 (stereo not given)	TDP1 cell CPT inconclusive, DT40 TDP1 no CPT inconclusive
Cc1ccc2ccc[n+](Cc3ccccc3)c2c1	TDP1 cell CPT 16µM, DT40 TDP1 no CPT 9.2µM
COC(=O)C(C)N1C(=O)S/C(=C\c2ccc(-c3ccc(C(=O)O)cc3C)o2)C1=O (stereo not given)	TDP1 cell CPT inconclusive, DT40 TDP1 no CPT inconclusive
COc1ccc(N(Cc2cc3ccc(C)cc3[nH]c2=O)C(=O)C2CCCO2)cc1 (stereo not given)	none
CCOC(=O)c1c(NC(=O)C(C)N2CCN(S(=O)(=O)c3cccs3)CC2)sc2c1CCC(C)C2 (stereo not given)	TDP1 cell CPT 8.2µM, DT40 TDP1 no CPT 5.8µM
COc1cccc(/C=C2\CC(C)Cc3c2nc2ccccc2c3C(=O)O)c1OC (stereo not given)	none
CC(=O)N(C(C)=O)N1C(=O)c2cccc3c(N4CCOCC4)ccc(c23)C1=O	DT40 TDP1 no CPT inconclusive
OC(c1cc(-c2cccc(Cl)c2)nc2ccccc12)C1CCCCN1 (stereo not given)	HT1080-NT tox 4.11µM, TDP1 cell CPT 16.4µM, DT40 TDP1 no CPT 2.59µM, HT1080 IDH1KD tx 2.91µM, IL-1B inflam inh -100.6
O=[N+]([O-])c1cccc(-c2c(-c3ccccc3)ncc3ccc(F)cc23)c1	TDP1 cell CPT 9.2µM, DT40 TDP1 no CPT 8.2µM
CCOc1ccccc1CNC(=O)CCc1c(C)nn(-c2ccc(N3CCCCC3)nn2)c1C	TDP1 cell CPT inconclusive, DT40 TDP1 no CPT 20.6µM (no result: HT1080-NT tox, HT1080 IDH1KD tx, IL-1B inflam inh)
O=C(CN1CCN(C(=O)c2ccco2)CC1)Nc1cc(Cl)ccc1Cl	none
S=C(Nc1ccccc1Cl)NC1CCN(Cc2ccccc2)CC1	TDP1 cell CPT 20.6µM, DT40 TDP1 no CPT 18.4µM
Cc1[nH]c2ccccc2c1SCc1nnc(SCc2ccccc2)n1C	DT40 TDP1 no CPT inconclusive, HT1080 IDH1KD tx inconclusive, IL-1B inflam inh -56.7
COc1ccccc1CNC(=O)CN(c1ccc(C)cc1)S(=O)(=O)c1c(C)n[nH]c1C	none
CC1(O)CC2CC1C(C(=O)O)C2C(=O)O (stereo not given)	none
CCCCn1c(SCC(=O)N(C)C2CCS(=O)(=O)C2)nc2cc(S(N)(=O)=O)ccc21 (stereo not given)	none
O=C1CC(C(=O)N2CCc3ccccc32)CN1c1cccc(C(F)(F)F)c1 (stereo not given)	none
CC(C)N(C(=O)COC(=O)c1cccc(S(=O)(=O)N2CC3(C)CC2CC(C)(C)C3)c1)C(C)C (stereo not given)	TDP1 cell CPT 23µM, DT40 TDP1 no CPT inconclusive
COc1ccc(C(=O)CCS(=O)(=O)c2ccc(C)cc2)cc1OC	TDP1 cell CPT 3.7µM, DT40 TDP1 no CPT 3.3µM, HT1080 IDH1KD tx inconclusive, IL-1B inflam inh -82
COc1ccc(Cl)cc1Nc1nc(C)nc2c1nnn2Cc1ccccc1	DT40 TDP1 no CPT inconclusive
O=C(c1csnn1)N1CCC2(CCCN(c3ncccn3)C2)CC1	none (no result: HT1080-NT tox, HT1080 IDH1KD tx, IL-1B inflam inh)
CC(C)Nc1nc(NC(C)C)nc(SCCOC(=O)Nc2ccc(Cl)cc2Cl)n1	TDP1 cell CPT inconclusive, DT40 TDP1 no CPT inconclusive
CC(C)(Oc1ccc(Cl)cc1)C(=O)NCc1n[nH]c(=O)c2ccccc12	TDP1 cell CPT 21µM, DT40 TDP1 no CPT inconclusive
Cc1ccc2[nH]c(=O)c(CN(CCCN3CCOCC3)C(=O)Nc3ccc(Cl)cc3)cc2c1	TDP1 cell CPT 14.6µM, DT40 TDP1 no CPT 16.4µM
CCOCCCNC(=O)/C(C#N)=C/c1cc(C)c(O)c(C)c1	TDP1 cell CPT inconclusive, DT40 TDP1 no CPT 23µM
CCOC(=O)c1[nH]c2ccc(F)cc2c1NC(=O)CN1CCN(C/C=C/c2ccccc2)CC1	HT1080-NT tox 20.6µM, TDP1 cell CPT inconclusive, DT40 TDP1 no CPT inconclusive, HT1080 IDH1KD tx 25.9µM, IL-1B inflam inh -79.4
